JMJD2A Tudor = inhibitors of human JMJD2A Tudor domain; hit rate 4.4% among 390,000; AID 504339; Potency, µM (highest dose often 114 µM), most hits filed as inhibitors; AlphaScreen JMJD2A-Tudor / H3K4me3 peptide binding; O75164; also: nearly all actives have a fitted effect of over 50% in size
Target sequence (O75164 whole entry, looked up, the tested form may be a part): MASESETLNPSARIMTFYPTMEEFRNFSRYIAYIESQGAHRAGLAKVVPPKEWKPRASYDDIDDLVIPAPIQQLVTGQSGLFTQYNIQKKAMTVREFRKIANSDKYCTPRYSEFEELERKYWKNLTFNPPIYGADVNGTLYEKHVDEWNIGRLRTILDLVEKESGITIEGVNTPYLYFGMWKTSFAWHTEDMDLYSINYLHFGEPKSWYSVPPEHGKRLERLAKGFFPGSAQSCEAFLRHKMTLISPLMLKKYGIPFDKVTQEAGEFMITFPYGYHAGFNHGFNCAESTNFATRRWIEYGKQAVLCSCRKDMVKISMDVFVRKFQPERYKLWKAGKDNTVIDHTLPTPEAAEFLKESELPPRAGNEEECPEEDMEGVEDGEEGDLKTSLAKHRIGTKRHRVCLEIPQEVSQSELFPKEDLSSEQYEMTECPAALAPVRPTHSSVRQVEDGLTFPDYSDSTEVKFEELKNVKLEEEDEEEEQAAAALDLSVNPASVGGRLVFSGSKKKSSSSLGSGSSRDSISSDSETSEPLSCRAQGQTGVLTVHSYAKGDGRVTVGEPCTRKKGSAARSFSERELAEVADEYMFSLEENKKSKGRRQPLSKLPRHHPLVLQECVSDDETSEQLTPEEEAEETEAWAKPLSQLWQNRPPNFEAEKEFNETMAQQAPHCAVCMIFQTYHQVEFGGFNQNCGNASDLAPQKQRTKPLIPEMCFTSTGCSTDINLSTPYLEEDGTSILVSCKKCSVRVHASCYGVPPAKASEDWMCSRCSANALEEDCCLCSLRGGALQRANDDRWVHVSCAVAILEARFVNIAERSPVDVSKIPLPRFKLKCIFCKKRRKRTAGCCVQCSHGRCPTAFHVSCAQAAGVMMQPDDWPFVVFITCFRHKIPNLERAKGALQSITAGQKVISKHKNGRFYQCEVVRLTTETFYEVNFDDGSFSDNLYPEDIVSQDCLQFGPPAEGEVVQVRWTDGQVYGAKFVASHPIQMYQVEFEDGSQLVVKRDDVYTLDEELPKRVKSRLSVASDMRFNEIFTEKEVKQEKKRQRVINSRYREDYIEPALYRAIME
BAZ2B inh = blocks human BAZ2B; Q9UIF8; AlphaScreen BAZ2B-H3K14Ac peptide displacement; Potency, µM (highest dose often 114 µM), most hits filed as inhibitors; hit rate 4.4% among 360,000; AID 504333; also: nearly all actives have a fitted effect of over 60% in size
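Compounds, titrated to a top concentration of 110 uM, were incubated 30 min at room temperature with preformed BAZ2B/acetyl-K14 H3 peptide complex (50 nM each). Proximity signal was measured by AlphaScreen after 20 min with beads.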
G9a inh = G9a (human) methyltransferase inhibition. Q96KQ7. G9a H3K9 monomethylation, AlphaScreen, 2 h. Potency, µM (doses to about 102 µM), most hits filed as inhibitors. hit rate 8.8% among 350,000. AID 504332; also: nearly all actives have a fitted effect of over 75% in size
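Signal arises when biotinylated H3K9 peptide, once monomethylated, bridges streptavidin donor and antibody-captured acceptor beads. Enzyme at 20 nM was preincubated 15 min with test compounds; peptide 500 nM and SAM 20 uM then reacted for 2 h.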
HP1b binding inh = blocks HP1-beta chromodomain binding to methylated histone tails | P83916 | AlphaScreen HP1-beta / biotin-H3K9me3 peptide binding | Potency, µM (doses to about 114 µM), hits mostly inhibitors | hit rate 0.56% among 390,000 | AID 540317; also: nearly all actives have a fitted effect of over 70% in size
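HP1-beta protein (50 nM final) preincubated 30 min at room temperature with biotinylated H3(1-18)K9me3 peptide (50 nM) in PBS pH 7.4, 0.01% Tween-20, then compound added for 30 min. AlphaScreen streptavidin donor/nickel chelate acceptor beads (10 ug/mL final), 30 min dark, luminescence read.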
GLS inh = inhibitors of human glutaminase (GLS); O94925; GLS enzymatic activity, qHTS titration; Potency, µM (highest dose often 45.5 µM), usual class: inhibitors; hit rate 0.21% among 410,000
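Human kidney-isoform GLS in 45 mM KH2PO4 pH 8.2, 0.02% Tween-20, with compound, started with 1mM L-Glutamine (added stock). Glutamate oxidase/HRP/Amplex red coupled fluorescence read at start and after 30 min at RT.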
Numbers stand for hits; i = inactive; ? = inconclusive; nt = no result shown; [ ] = dose if it differs, or a comment. Sampled rows, rich in hits. Any-hit rate of the full collection: about 10%. Calls follow the shape of the dose curve; as a rule, active = well fitted curve in the direction sought with a large enough effect; inconclusive = small, poorly fitted or top-dose-only effect, or another doubt; inactive = no such curve, though single readings can be large; an effect the other way counts as inactive or inconclusive.

SMILES	JMJD2A Tudor	BAZ2B inh	G9a inh	HP1b binding inh	GLS inh
CCCn1c(N)c(N(CCOC)C(=O)Cc2ccc(S(=O)(=O)N3CCOCC3)s2)c(=O)[nH]c1=O	i	i	50.1µM	i	i
CCOc1ccc(C2C([N+](=O)[O-])=C(C)N(C)C(=O)N2C)cc1OC (configuration not stated)	i	i	i	i	i
Cc1ccc(C2c3[nH]c4ccccc4c3C[C@H]3C(=O)N(c4ccccc4C(=O)N4CCC[C@@H]4C(=O)O)C(=O)N23)cc1 (some centres not stated)	i	i	i[12.7 µM]	i	i
O=C(CSc1nc2ccccc2s1)Nc1cc(S(=O)(=O)N2CCOCC2)ccc1O	50µM	?	?	i	i
Cc1cccc(NC(=S)NN2CCN(C)CC2)c1	i	i	56µM	i	i
COc1ccc(-n2c(SCC(=O)Nc3ccc(C(=O)O)cc3)nnc2-c2cccs2)cc1	79µM	i	?	i	i
COc1cccc(NC(=O)CN2C(=O)NC(C)(CCC(C)C)C2=O)c1 (configuration not stated)	i	i	i	i	i
O=C1NC[C@@H](Cc2ccc(O)cc2)N(CC2CCCCC2)C1=O	i	i	i	i	i
C/C(=N\N=c1/sc2ccccc2n1C)c1ccc(N2CCOCC2)cc1	i	i	7.9µM	i	i
C/C(=N\NC(=O)c1cc(-c2ccco2)nc2ccccc12)c1cccnc1	i	i	40µM	i	i
COc1ccc(C(=O)Nc2ccc(C(=O)OCc3cc(=O)n4nc(C(C)C)sc4n3)cc2)cc1	i	i	i[12.7 µM]	i	i
COc1ccc(C2C(C(C)=O)=C(O)C(=O)N2CCCn2ccnc2)cc1OC (configuration not stated)	i	?	50.1µM	i	i
CC(C(N)=O)N1C(=O)NC2(CCCc3ccccc32)C1=O (configuration not stated)	i	i	i	i	i
CC(C(=O)O)N1C(=O)/C(=C/c2cccn2C)SC1=S (configuration not stated)	i	i	?	?	i
COc1cc(C(=O)N2CCN(c3ccccn3)CC2)cc(OC)c1OC	i	i	i	i	i
CC(=O)N1CCN(Cc2nc3cc(NC(=O)COc4cccc(C)c4)ccc3n2C)CC1	i	?	6.3µM	i	i
O=C(CSc1nc2ccccc2[nH]1)N/N=C/c1ccncc1	i	i	i	i	i
O=C(CSc1nc2[nH]c(=O)cc(O)c2s1)Nc1nncs1	?	nt	nt	i	i
COCCNc1nnc(SCC(=O)NNC(=O)c2ccc([N+](=O)[O-])cc2)s1	i	i	35.5µM	i	i
COc1ccc(Nc2nc(-c3ccncc3)nc3ccccc23)cc1	i	i	i	i	i
O=C(COC(=O)c1ccc2ncsc2c1)NC(=O)c1ccccc1	25µM	79µM	?	i	i
O=C(C[C@H]1C[C@@H]2c3cc(NC(=O)Nc4ccccc4)ccc3O[C@@H]2[C@@H](CO)O1)NCC1CC1	nt	nt	nt	nt	i
O=Nc1c(-c2ccccc2)[nH]n(-c2ccccc2)c1=O	?	i	i[0.501 µM]	i	i
Cc1cnn(CCC(=O)NNC(=S)Nc2cccc(Cl)c2)c1	i	i	50µM	i	i
COc1ccccc1Cn1c(=S)[nH]c2cc(C(=O)NCCN3CCOCC3)ccc2c1=O	i	i	?	i	?
SMILES	JMJD2A Tudor	BAZ2B inh	G9a inh	HP1b binding inh	GLS inh
O=C(Nc1ccccc1)C1CC(=O)N(C2CCCCC2)C1 (configuration not stated)	i	i	i	i	i
O=C(O)CCc1ccc(-c2ccc(F)cc2)n1CC(=O)O	i	i	45µM	i	i
COc1ccc2[nH]c3c(=O)n4c(nc3c2c1)SCC4	i	i	i	i	i
CCOC(=O)COn1c(=O)c(-c2ccc(Cl)cc2)[n+]([O-])c2ccccc21	i	i	i	i	i
CCc1ccc(NC(=O)C(C)OC(=O)CCN2C(=O)C3CC=CCC3C2=O)cc1 (configuration not stated)	i	nt	nt	i	i
Cc1ccc(-c2csc(NC(=O)c3ccc([N+](=O)[O-])o3)n2)cc1	?	?	i	i	i
Cc1ccc(-n2nc(C)c3c(C)c(CCC(=O)Nc4ccc(CN5CCCC5)cc4)c(C)nc32)cc1	?	i	50µM	i	i
CS(=O)(=O)c1ccc2nc(NC(=O)c3ccccc3Cl)sc2c1	i	i	i	i	i
Cc1ccccc1-n1c(-c2ccncc2)n[nH]c1=S	14.1µM	i	?	i	i
O=C(CN1CCCC1)Nc1ccc(F)c(Cl)c1	22µM	?	nt	i	i
Nc1nc(O)c(Sc2ccccc2[N+](=O)[O-])c(=O)[nH]1	i	i	40µM	i	i
CC1CC(C)(C)NC(=S)N1CCC(=O)N1CCc2ccccc21 (configuration not stated)	i	i	45µM	i	i
S=c1sscc1-c1ccccc1	32µM	nt	nt	20µM	i
O=C(CSc1nc2scc(-c3ccco3)c2c(=O)n1-c1ccccc1)NCC1CCCO1 (configuration not stated)	?	35µM	8.9µM	i	nt
CC(C)n1c(N2CCCC2)nc2c1c(=O)[nH]c(=O)n2C	i	i	i	i	i
CCN(C(=O)COC(=O)/C=C/c1ccc(F)cc1)C1CCCCC1	i	nt	nt	i	i
CC1CN(C(=S)NC(=O)c2ccc(Cl)cc2)CC(C)O1 (configuration not stated)	i	i	44.7µM	i	i
CCOC(=O)C1=C(C)Nc2nc(SCC)nn2C1c1ccc(OC)cc1 (configuration not stated)	i	i	i[12.7 µM]	i	i
COc1ccc(-c2cc(=O)oc3c(O)c(O)ccc23)cc1	?	?	8.91µM	i	4.47µM
O=C(CSc1nc(-c2ccccc2)nc2ccc(F)cc12)Nc1cccc(C(=O)O)c1	?	79.4µM	70.8µM	i	i
CCc1ccccc1NC(=O)NCc1ccccn1	i	i	i	i	i
Cn1c(NN)nc2c1c(=O)n(Cc1ccccc1)c(=O)n2C	i	?	28µM	i	?
O=C(Nc1ccc([N+](=O)[O-])cc1)Nc1nc(-c2ccc(Cl)s2)cs1	i	i	16µM	i	i
C=CCNC(=S)Nc1sc2c(c1C(=O)OCC)CCN(C(=O)OCC)C2	i	i	13µM	i	i
O=C1c2ccccc2C(=O)N1CSc1ncccn1	i	i	i	i	i
SMILES	JMJD2A Tudor	BAZ2B inh	G9a inh	HP1b binding inh	GLS inh
CCn1c(CCNC(=O)c2cccs2)nnc1SCC(=O)Nc1nc(-c2ccccc2)cs1	i	i	i	i	i
O=C(/C=C/c1cccc(O)c1)c1ccc(N2CCOCC2)cc1	i	i	?	i	i
c1ccc(Nc2nc(-c3cccnc3)cs2)nc1	i	i	i[0.0925 µM]	i	i
O=C(/C=C/c1ccco1)Nc1nc(-c2ccc(F)c(F)c2)cs1	i	i	nt	i	i
Cc1cc(/C=C2\SC(=S)NC2=O)c(C)n1-c1cccc(O)c1	i[11.4 µM]	50µM	40µM	?	i
O=S(=O)(Nc1ccncc1)c1ccccc1	i	?	50.1µM	i	i
